{"source": "paper PMC5540273", "about": "(PLoS ONE, 2017);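 also: KINOMEscan kinase panel screen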"}
{"test_system": "PRKCQ", "conditions": "concentration: 1 μM, replicates: in singlicate; n = 1", "units": {"%Inh": "%"}}
{"smiles": "COc1ccc(Nc2nccc(N3CCC(NC(=O)C(C)c4ccc(Cl)cc4)CC3)n2)cc1", "note": "(stereo not shown) [GSK1379812]", "%Inh": 0}
{"smiles": "CC(=O)c1c(C)c2cnc(Nc3ccc(N4CCNCC4)cn3)nc2n(C2CCCC2)c1=O", "%Inh": 0}
{"smiles": "Nc1nccc(-c2c(-c3ccc(F)cc3)ncn2C2CCN(Cc3ccccc3)CC2)n1", "note": "[SB-219980]", "%Inh": 0}
{"smiles": "Fc1ccc(-c2nc3n(c2-c2ccncc2)CCS3)cc1", "note": "[GI98581]", "%Inh": 21}
{"smiles": "COc1cccc(CNC(=O)NC2CCN(c3ccnc(Nc4ccc(F)cc4)n3)C2)c1", "note": "(stereo not shown) [GSK1379723]", "%Inh": 0}
{"smiles": "c1ccc(-c2ccnc3[nH]ccc23)cc1", "note": "[SB-693578]", "%Inh": 0}
{"smiles": "Cc1ccc(NC(=O)c2ccc(Cl)cc2)cc1-c1ccc(C(=O)Nc2ccncc2)cc1", "note": "[GSK1398467]", "%Inh": 0}
{"smiles": "CNCc1ccc2nc(NC(=O)c3ccc(C(C)(C)C)cc3)cn2c1", "%Inh": 0}
{"smiles": "COc1ccc(-c2coc3ccc(-c4nnc(C)o4)cc23)cc1", "%Inh": 19}
{"smiles": "O=C(Nc1n[nH]c2nc(-c3ccco3)c(Br)cc12)C1CCN(Cc2ccccc2)C1.O=C(O)[C@H](O)[C@@H](O)C(=O)O", "note": "(stereo not shown) [SB-742034]", "%Inh": 4}
{"smiles": "Cc1c(Cn2c(C)c(C)n3c(=O)cc(N4CCOCC4)nc23)cccc1C(F)(F)F", "note": "[GSK2328680]", "%Inh": 8}
{"smiles": "COC(=O)C(NC(=O)NC1CCN(c2ccnc(Nc3ccc(F)cc3)n2)C1)c1ccccc1", "note": "(stereo not shown) [GSK1379712]", "%Inh": 3}
{"smiles": "Cc1ccc(NC(=O)Nc2ccc(Cl)cc2)cc1-c1ccc(C(=O)Nc2ccncc2)cc1", "note": "[GSK1398472]", "%Inh": 10}
